Assay outcomes (PubChem)
This is a sample that favours compounds with a hit; in the whole collection about 3.7% have one here.
HepG2 tox – HepG2 cytotoxicity, counter-screen for TGF-b inhibitors. HepG2 CAGA-GFP viability, ATP luminescence, 18 h. Potency, µM (titrated, usually from 46.1 µM), for the others: at the highest dose activity change, negative = cytotoxicity, usual class: cytotoxic. hit rate 0.76% among 410,000. AID 588856
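HepG2 CAGA-GFP cells (1000/well, DMEM with 1% FBS) received compound, then TGF-beta at 500 pg/mL final, and were incubated 18 hours at 37 degrees C. Viability was read by CellTiter-Glo luminescence. Media-only wells were set as complete cell-killing and DMSO as no toxicity.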
TGFb inhibitor – inhibitors of TGF-b signaling; Potency, µM (titrated, usually from 46.1 µM), for the others: top-dose activity, negative = inhibition, hits mostly inhibitors; HepG2 CAGA-GFP TGF-b/SMAD3 reporter, GFP fluorescence, 18 h; TGF-beta stimulated, 500 pg/mL final; AID 588855; hit rate 1.2% among 410,000; also: % is scaled to controls: 0 for no effect and ±100 for the full control effect; nearly all actives have a fitted effect of over 65% in size
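Smad-responsive CAGA-GFP expression was quantified in HEPG2 cells exposed to compounds and 500 pg/mL final TGF-beta for 18 h at 37 degrees C; unstimulated wells defined full inhibition.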
ATXN viability – cell viability loss in ATXN counter-screen; S2 cells (HEK-293 line with an ATXN2-luciferase reporter) viability, CellTiter-Fluor protease fluorescence, 24 h; Potency, µM (titrated, usually from 56.7 µM), actives largely listed as cytotoxic; hit rate 0.49% among 400,000; AID 651635; also: nearly all actives have a fitted effect of over 40% in size
ATXN2 expr inh – reduces ATXN2 reporter expression in HEK-293 cells; hit rate 0.72% among 360,000; HEK-293 ATXN2-luciferase reporter, luminescence, 24 h; Potency, µM (titrated, usually from 57 µM), for inactives: top-dose activity change, negative = inhibition, actives largely listed as inhibitors; also: % is scaled to controls: 0 for no effect and ±100 for the full control effect; nearly all actives have a fitted effect of over 55% in size
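qHTS (up to 57 uM final) was run with 24 h compound exposure of reporter cells at 37 °C. Each well was multiplexed: SteadyGlo luminescence measured ATXN2-luciferase expression after a fluorogenic Gly-Phe-AFC viability readout (25 uM final).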
GLP-1R inv ag – inverse agonists of human GLP-1 receptor. hit rate 1.6% among 410,000. Potency, µM (series often up to 38.3 µM), for the others: at the highest dose activity change, negative = inhibition, actives largely listed as inhibitors. HEK293 GLP-1R CRE-luciferase, luminescence, 24 h; GLP-1R form is constitutively active; also: % is scaled to controls: 0 for no effect and ±100 for the full control effect; nearly all actives have a fitted effect of over 55% in size
Target sequence (P43220 whole entry, looked up): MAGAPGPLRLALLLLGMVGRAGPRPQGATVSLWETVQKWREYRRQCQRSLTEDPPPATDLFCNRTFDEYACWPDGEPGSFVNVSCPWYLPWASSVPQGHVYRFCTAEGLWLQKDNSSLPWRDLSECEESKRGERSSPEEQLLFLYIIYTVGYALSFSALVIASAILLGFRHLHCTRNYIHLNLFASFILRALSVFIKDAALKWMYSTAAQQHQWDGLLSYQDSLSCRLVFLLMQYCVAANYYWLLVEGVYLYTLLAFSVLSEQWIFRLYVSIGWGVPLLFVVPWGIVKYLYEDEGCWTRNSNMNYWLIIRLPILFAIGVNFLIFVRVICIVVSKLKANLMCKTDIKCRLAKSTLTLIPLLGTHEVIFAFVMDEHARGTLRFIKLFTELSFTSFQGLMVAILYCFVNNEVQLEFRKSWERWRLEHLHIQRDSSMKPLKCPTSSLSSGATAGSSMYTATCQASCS
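Seeding at 200 cells/uL, 12 h culture, 24 hr compound treatment, then luciferase reagent and a luminescence read; cells are HEK293 stably expressing a constitutively active GLP-1R plus cAMP-responsive luciferase.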
GLP1R ag – GLP-1 receptor (human) agonism | P43220 | HEK293 GLP-1R CRE-luciferase, luminescence, 4-6 h; cells express a hypersensitive GLP-1R form | Potency, µM (top dose mostly 45.6 µM), inactives show at the highest dose activation, usual class: activators | hit rate 0.007% among 380,000; also: % of control where 0% means no effect
An asterisk follows results filed as active; i = inactive; ? = inconclusive; . = no result shown. Calls follow the shape of the dose curve; as a rule, active = well fitted curve in the direction sought with a large enough effect; inconclusive = small, poorly fitted or top-dose-only effect, or another doubt; inactive = no such curve, though single readings can be large; an effect the other way counts as inactive or inconclusive. Potency is read from the fitted curve at half-maximal effect.

SMILES | HepG2 tox | TGFb inhibitor | ATXN viability | ATXN2 expr inh | GLP-1R inv ag | GLP1R ag
Cc1cccc(OCc2nnc(SCC(=O)Nc3ccc(C)cc3C)o2)c1 | -4.3% | 10.4% | i | -4.9% | -18.5% | -0.2%
CC(=O)OC[C@H]1O[C@@](COC(C)=O)(O[C@H]2O[C@H](COC(C)=O)[C@@H](OC(C)=O)[C@H](OC(C)=O)[C@H]2OC(C)=O)[C@@H](OC(C)=O)[C@@H]1OC(C)=O | . | . | i | 9.3% | . | 17.3%
Cc1ccc(S(=O)(=O)N2CCc3cc(C(=O)N(C)Cc4ccccc4)ccc32)cc1 | 1.5% | ? | 7.08µM* | -39.0% | ? | .
CCN(CC)c1ccc(/C=C/c2cccc[n+]2C)c(OC)c1 | -15.9% | 25.8% | 8.91µM* | 3.16µM* | -16.1% | 5.8%
OC[C@@H]1[C@@H](c2ccccc2)C(c2ccc(F)cc2)=NN1c1ccccc1 | -49.1% | 10µM* | . | -10.0% | ? | -2.3%
CCSc1nc2ccccc2n1Cc1cccc([N+](=O)[O-])c1 | -38.0% | 13.1% | i | ? | 11.2µM* | 20.2%
COc1cccc(NC(=O)CN2C(=O)NC3(CCc4ccccc43)C2=O)c1 (stereo not drawn) | -0.1% | 1.4% | i | 10.1% | -0.6% | 1.8%
CCN(CC)CCCN1CC(O)=C(c2nc3ccccc3s2)C1=N | -17.9% | 31.3% | i | -23.9% | 11.2µM* | 4.8%
CCCCCN=Cc1c(C)[nH]n(-c2nc3ccccc3s2)c1=O | 1.41µM* | -15.2% | i | 12.6µM* | -4.3% | -17.5%
Cc1ccc2[nH]cc(C(c3ccccc3)c3ccc(C)s3)c2c1 (stereo not drawn) | 11.2µM* | 12.6µM* | ? | ? | ? | .
CC(C)OC(=O)c1cccc(C(=O)OCc2ccco2)n1 | 7.08µM* | -12.7% | i | -3.5% | 100.8% | 4.7%
COc1cc(OC)c(NC(=O)c2nn(C)c3c2COc2ccccc2-3)cc1Cl | -4.2% | -5.3% | . | . | 6.5% | .
CCCN1CCN(c2ncnc3sc(C(=O)Nc4ccc(OC(F)(F)F)cc4)c(C)c23)CC1 | -112.4% | 22.4µM* | . | . | 10µM* | .
CC(C)C[C@H]1CNC(=S)N1CC1CCCN1C[C@H](CC(C)C)N1C[C@H](Cc2ccc(O)cc2)N(CC2CCCCCC2)C1=S (stereo partly drawn) | -54.2% | ? | ? | ? | -1.3% | 12.1%
Cc1ccc(C)c(N2CCN(C(=O)C3CCN(S(=O)(=O)c4c(C)noc4C)CC3)CC2)c1 | -32.1% | -47.4% | i | . | 11.2µM* | 0.5%
O=c1[nH]c(=O)n([C@H]2CCCO2)cc1F | . | . | i | 6.5% | . | .
Cc1cc(C(=O)COC(=O)c2ccccc2O)c(C)n1Cc1cccs1 | -2.9% | -36.8% | i | 0.708µM* | 0.0% | -14.4%
COc1ccc2c(C(=O)NCc3ccc4c(c3)OCO4)c(-c3ccc(S(C)(=O)=O)cc3)sc2c1 | -3.1% | -5.1% | 35.5µM* | ? | 21.2% | -2.7%
COc1ccc(C(=O)C(CN2CCCC2)c2ccccc2)cc1 (stereo not drawn) | 31.6µM* | 11.2µM* | . | ? | 5.62µM* | -17.1%
Cc1c(F)cc2c(=O)c(C(=O)O)cn3c2c1CCC3C (stereo not drawn) | . | . | i | 9.9% | . | .
Cc1ccc(-c2cc(C(=O)NCCc3ccccc3)c3ccccc3n2)cc1C | -21.3% | -18.5% | i | 16.4% | 7.7% | .
COc1ccc(-c2nc3ccc(C)cn3c2Cc2ccccc2)cc1OC | -42.9% | ? | 28.2µM* | ? | ? | 24.4%
CCCCCCCCCCCCCCCC(=O)O[C@@H]1CC(C)=C(\C=C/C(C)=C\C=C/C(C)=C\C=C\C=C(C)\C=C\C=C(C)\C=C\C2=C(C)C[C@@H](OC(=O)CCCCCCCCCCCCCCC)CC2(C)C)C(C)(C)C1 | . | . | . | . | . | -7.8%
CCOC(=O)c1ccc(NC(=O)C(C)N(c2ccc(OCC)cc2)S(C)(=O)=O)cc1 (stereo not drawn) | -33.8% | 8.8% | i | -7.3% | ? | -0.6%
CCCC(c1nnnn1CC1CCCO1)N1CCN(c2cc(Cl)ccc2C)CC1 (stereo not drawn) | 1.7% | 1.6% | i | -35.0% | 8.91µM* | 19.6%
Cc1ccc(S(=O)(=O)Nc2ccccc2CNc2ccc(Br)cn2)cc1 | -36.5% | ? | i | -0.5% | ? | -3.9%
